Source: PubChem (several laboratories)
TROY signal inh: inhibitors of TROY-driven NF-kB signaling, primary screen, Q293 LMP1-TROYcd cells, NF-kB luciferase, uHTS; inhibition, % at 10 µM; Q293 LMP1-TROYcd NF-kB luciferase reporter, 4 h; AID 1347056, 2019; 360,000 tested, 0.98% active;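 active = compounds whose plate-normalised and pattern-corrected inhibition of the luciferase reporter signal at the single screening dose is 50% or more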
TWEAK Fn14 block: inhibitors of TWEAK-Fn14 signaling, primary screen, luciferase reporter cells, uHTS; TWEAK-stimulated Fn14 reporter cells, luciferase luminescence, 8 h; inhibition, % at 10 µM; 360,000 tested, 2% active; AID 1159606, 2016; in the data active = inhibition above about 50%
HSP90 refold inh: HSP90 inhibitors, primary screen, cell lysate, luminescence; Heat shock protein HSP 90 (rabbit reticulocyte lysate; luciferase refolding); Rabbit reticulocyte lysate, luciferase refolding luminescence, 3 h; inhibition, % at 5.6 µM; 290,000 tested, 0.91% active;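 active = inhibition above the screen-wide mean plus 3 SD, computed separately per campaign, cut at about 16% in these data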;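 note: inhibitors lower the luminescence because luciferase stays unfolded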
LGR2 antag: inhibitors of bursicon-induced LGR2 CRE-luciferase signal, primary screen, cell-based, HEK293, CRE-luciferase reporter, bursicon stimulation. bursicon-stimulated, 4 h. inhibition, % at 9.99 µM. 380,000 tested, 0.35% active. AID 720647, 2013;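 active = drop in luminescence signal, shown as inhibition above about 50% in the replicate tests, limit read from the data, passing the limit was not always enough; inconclusive = probably only some replicates passing the limit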;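 note: agonist challenge used bursicon conditioned medium at about half maximal strength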
A number is an active result; - = inactive; ? = inconclusive; . = no result shown. Compounds with a hit are over-represented: about 2.2% of the library has one in this group of screens.

SMILES	TROY signal inh	TWEAK Fn14 block	HSP90 refold inh	LGR2 antag
CCC1CSC(Nc2ccc(C(=O)/C=C/c3ccc(OC)c(OC)c3)cc2)=N1 (stereo not drawn)	-	74	-	-
CCN1C(=O)/C(=C/c2cccs2)SC1=Nc1ccc(OC)cc1	-	-	-	.
C[C@H](CO)N1C[C@H](C)[C@@H](CN(C)Cc2ccc(C(=O)O)cc2)Oc2ccc(NC(=O)c3ccncc3)cc2C1=O	.	.	.	-
CC(=O)Nc1sc(N/N=C\c2ccccc2Cl)nc1-c1cccs1	-	66.9	-	-
COCCn1c(C)cc(C2=NNC(=NC3CC3)SC2)c1C	86	102	70	94
O=c1oc2ccc(C#CC3(O)CCCCC3)cc2cc1-n1cc(-c2ccccn2)nn1	-	58	.	-
COc1ccccc1C(=O)Nc1ccc2c(c1)C(=O)N(C)C[C@H](OC)[C@H](C)CN(CC1CC1)[C@H](C)CO2	.	.	.	-
O=C(c1cccc(F)c1)N1C[C@@H]2[C@H](c3ccccc31)[C@@H](CO)N2C(=O)Cc1ccccc1	.	.	.	-
O=C(Cc1ccccc1)NNC1=NS(=O)(=O)c2ccccc21	-	53.5	-	-
O=C(C1=C[C@@H](c2ccc(Br)cc2)C[C@@H](OCc2ccc(CO)cc2)O1)N1CCN(Cc2ccc3c(c2)OCO3)CC1	-	-	17	.
COc1cc2c(c(OC)c1OC)-c1ccc(SC)c(=O)cc1C(N)CC2 (stereo not drawn)	-	-	.	-
COc1ccc(S(=O)(=O)Nc2ccc3c(c2)C(=O)N([C@H](C)CO)C[C@@H](C)[C@@H](CN(C)C(=O)CCC(F)(F)F)OCCCC[C@@H](C)O3)cc1	.	.	.	-
CCc1nnc(NC(=O)CN2CCN(Cc3cccc(Cl)c3)CC2)s1	-	-	-	-
Cc1ccccc1Cn1nnc(-c2ccc3c(c2)OCO3)n1	-	80	-	.
Cc1nn(-c2ccccc2Cl)c(Cl)c1/C=N/Nc1nc2ccccc2s1	95.4	108.1	-	72.0
CCN(CC)c1ccc2cc(C=O)c(=O)oc2c1	-	-	-	.
CCN(CC)CCC(=O)N1C/C(=C/c2ccccc2)C(=O)/C(=C\c2ccccc2)C1	63	107	.	92
Cc1cc(C(=O)Nc2cccc3c2O[C@H](CN(C)S(=O)(=O)c2cccs2)[C@H](C)CN([C@H](C)CO)C3=O)n(C)n1	.	.	.	-
N#C/C(=C(/O)COC(=O)CCC1CCCCC1)c1nc2ccccc2[nH]1	-	89	-	.
Cc1cc(C2=NNC(=NC3CC3)SC2)c(C)n1-c1ccccc1	-	96	-	-
COc1cc(O)c(C(=O)/C=C/c2ccccc2)c(OC)c1	-	73.6	-	-
O=C(/C=C/c1cccc([N+](=O)[O-])c1)n1cnc2ccccc21	-	103	-	-
Clc1ccc(-n2nnnc2-c2cnc(-c3ccncc3)nc2-c2cccs2)cc1	-	-	-	.
O=C(NC(NC(=S)Nc1ccccc1Cl)C(Cl)(Cl)Cl)c1cccc(Cl)c1 (stereo not drawn)	-	76	-	-
COC(=O)C[C@H]1CC[C@@H]2[C@@H](COc3ccc(NC(=O)c4cscn4)cc3C(=O)N2C)O1	.	.	.	-
SMILES	TROY signal inh	TWEAK Fn14 block	HSP90 refold inh	LGR2 antag
CCN1CCN(CCCNC(=O)c2ccc(/C=C3/Sc4ccccc4N(Cc4ccccc4F)C3=O)cc2)CC1	60	-	-	-
COc1ccc(/C=C2/CCCC(CN(C)C)C2=O)cc1 (stereo not drawn)	-	-	.	-
COc1ccc(CN2CC3(CN(C(=O)C4CCOCC4)C3)c3c(n(C)c4cc(OC)ccc34)[C@@H]2CO)cc1	.	.	.	-
Cc1ccc(Sc2c(C=O)c3ccccc3n2C)cc1	52.3	69.4	-	.
Cc1cccc(C(=O)Oc2ccc(/C=N/NC(=O)c3ccccc3O)cc2)c1	-	-	-	-
Cc1ccc(-c2nc3cc(NC(=O)C(C)C)ccc3o2)cc1	53	61	-	.
Nc1ccccc1C#CC(=O)c1ccccc1	-	94.7	-	-
CCOC(=O)c1sc(NC(=O)c2cc(-c3ccccc3C)nc3ccccc23)c(C#N)c1C	69	63	-	.
Cn1c(=NC(=O)c2ccc(S(=O)(=O)N3CCCc4ccccc43)cc2)sc2cc(S(C)(=O)=O)ccc21	-	-	-	-
OCCN(CCO)c1ccc2ccccc2c1	-	-	-	-
CC(=O)Nc1ccc2c(c1)OCCO2	-	-	-	-
COc1ccc(-c2c(C)nc3c(-c4ccccn4)cnn3c2N)cc1	58.6	55.7	-	-
COc1cc(CC(NC(C)=O)C(=O)NC2CCN(C(=O)C3CC3)CC2)cc(OC)c1 (stereo not drawn)	55.0	-	-	-
